This note sets out measurements from PubChem BioAssay.

The nature of assay [1]: binders of probe aFSTL3 on microarray, primary screen, stem cell growth factor project, biochemical, small-molecule microarray, fluorescence 635/667 (AID 1064).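 Note: measures binding of the biotinylated anti-FSTL3 antibody to printed compounds.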 The note with it: higher = more signal.
The nature of assay [2]: binders from COS7 lysate, DM2A8 probe, primary screen, torsin A project, cell lysate, small-molecule microarray, fluorescence 635/667 (AID 1065). The settings on record: higher = more signal, COS7 lysate expressing mutant human TOR1A.
Assay [3] is described as follows: binders of probe aFGF2 on microarray, primary screen, stem cell growth factor project, biochemical, small-molecule microarray, fluorescence 635/667 (AID 1067).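 Note: measures binding of biotinylated aFGF2 protein to printed compounds on slides; z-score merges feature fluorescence and signal-to-noise across triplicate slides.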 The settings on record: higher = more signal.
Assay [4] is described as follows: binders of probe aFGF10 on microarray, primary screen, stem cell growth factor project, biochemical, small-molecule microarray, fluorescence 635/667 (AID 1071).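 Note: score merges 667 nm spot intensity and signal to noise from triplicate slides.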 The settings on record: higher = more signal.
The target in assay [5] is Neurogenic locus notch homolog protein 2 (Homo sapiens) (UniProt Q04721). Briefly: Notch2 binders on small-molecule microarrays, primary screen, biochemical, small-molecule microarray, 635 nm fluorescence, stem cell growth factors (AID 1073). The settings on record: Notch2 binding, higher = more signal.
Assay [6] deals with Pro-neuregulin-1, membrane-bound isoform (Homo sapiens) (UniProt Q02297). Briefly: NRG1 binders on small-molecule microarrays, primary screen, psychiatric disease protein project, biochemical, small-molecule microarray, fluorescence 635/667 (AID 1075).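 Note: score combines 667 nm spot fluorescence with signal to noise.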 The settings on record: NRG1 binding, 635 nm fluorescence, higher = more signal.
The subject of assay [7] is Neuregulin-1 EGF-like domain. Nature of the assay: binders of neuregulin-1 EGF-like domain, primary screen, biochemical, small-molecule microarray, 635 nm fluorescence (AID 1081).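 Note: binding of the protein to compounds printed on small-molecule microarray slides.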 The note with it: small-molecule microarray binding, higher = more signal.
A short description of assay [8]: FRG1 promoter luciferase signal modulators, primary screen, FRG1 inhibition for FSHD, cell-based, C2C12 myotubes, firefly/Renilla luciferase, luminescence (AID 1084). The settings on record: higher = more signal, called active from +8 up or from −8 down.
A short description of assay [9]: binders of probe aFST on microarray, primary screen, stem cell growth factor project, biochemical, small-molecule microarray, fluorescence 635/667 (AID 1086).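 Note: score merges 667 nm fluorescence with signal-to-noise of each printed compound spot.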 The settings on record: higher = more signal.
A short description of assay [10]: binders of probe aHhip on microarray, primary screen, stem cell growth factor project, biochemical, small-molecule microarray, fluorescence 635/667 (AID 1087).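 Note: score merges spot fluorescence at 667nm with spot signal to noise ratio.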 The note with it: higher = more signal.

Each structure is given as a SMILES string. Calls of active or inactive are those of the source.

Chain of Pro-neuregulin-1, membrane-bound isoform (Homo sapiens) (Q02297 whole entry, looked up, the tested form may be a part, canonical isoform): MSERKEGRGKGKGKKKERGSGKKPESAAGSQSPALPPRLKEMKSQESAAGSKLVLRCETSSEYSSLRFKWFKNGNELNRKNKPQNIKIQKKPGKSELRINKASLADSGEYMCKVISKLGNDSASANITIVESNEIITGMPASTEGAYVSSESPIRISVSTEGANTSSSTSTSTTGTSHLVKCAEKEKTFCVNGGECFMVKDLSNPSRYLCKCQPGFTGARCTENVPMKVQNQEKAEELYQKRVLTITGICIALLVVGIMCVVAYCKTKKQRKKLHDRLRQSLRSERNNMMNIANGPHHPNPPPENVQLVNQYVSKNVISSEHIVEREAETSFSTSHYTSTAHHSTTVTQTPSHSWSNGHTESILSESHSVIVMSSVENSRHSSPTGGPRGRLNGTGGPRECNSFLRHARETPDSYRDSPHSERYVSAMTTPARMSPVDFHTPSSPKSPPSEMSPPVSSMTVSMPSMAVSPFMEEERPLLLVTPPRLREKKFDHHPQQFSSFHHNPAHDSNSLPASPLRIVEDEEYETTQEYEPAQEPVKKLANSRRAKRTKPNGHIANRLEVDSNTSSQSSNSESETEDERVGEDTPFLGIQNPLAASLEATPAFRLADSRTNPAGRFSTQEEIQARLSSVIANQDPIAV
Chain of Neurogenic locus notch homolog protein 2 (Homo sapiens) (Q04721 whole entry, looked up, canonical isoform): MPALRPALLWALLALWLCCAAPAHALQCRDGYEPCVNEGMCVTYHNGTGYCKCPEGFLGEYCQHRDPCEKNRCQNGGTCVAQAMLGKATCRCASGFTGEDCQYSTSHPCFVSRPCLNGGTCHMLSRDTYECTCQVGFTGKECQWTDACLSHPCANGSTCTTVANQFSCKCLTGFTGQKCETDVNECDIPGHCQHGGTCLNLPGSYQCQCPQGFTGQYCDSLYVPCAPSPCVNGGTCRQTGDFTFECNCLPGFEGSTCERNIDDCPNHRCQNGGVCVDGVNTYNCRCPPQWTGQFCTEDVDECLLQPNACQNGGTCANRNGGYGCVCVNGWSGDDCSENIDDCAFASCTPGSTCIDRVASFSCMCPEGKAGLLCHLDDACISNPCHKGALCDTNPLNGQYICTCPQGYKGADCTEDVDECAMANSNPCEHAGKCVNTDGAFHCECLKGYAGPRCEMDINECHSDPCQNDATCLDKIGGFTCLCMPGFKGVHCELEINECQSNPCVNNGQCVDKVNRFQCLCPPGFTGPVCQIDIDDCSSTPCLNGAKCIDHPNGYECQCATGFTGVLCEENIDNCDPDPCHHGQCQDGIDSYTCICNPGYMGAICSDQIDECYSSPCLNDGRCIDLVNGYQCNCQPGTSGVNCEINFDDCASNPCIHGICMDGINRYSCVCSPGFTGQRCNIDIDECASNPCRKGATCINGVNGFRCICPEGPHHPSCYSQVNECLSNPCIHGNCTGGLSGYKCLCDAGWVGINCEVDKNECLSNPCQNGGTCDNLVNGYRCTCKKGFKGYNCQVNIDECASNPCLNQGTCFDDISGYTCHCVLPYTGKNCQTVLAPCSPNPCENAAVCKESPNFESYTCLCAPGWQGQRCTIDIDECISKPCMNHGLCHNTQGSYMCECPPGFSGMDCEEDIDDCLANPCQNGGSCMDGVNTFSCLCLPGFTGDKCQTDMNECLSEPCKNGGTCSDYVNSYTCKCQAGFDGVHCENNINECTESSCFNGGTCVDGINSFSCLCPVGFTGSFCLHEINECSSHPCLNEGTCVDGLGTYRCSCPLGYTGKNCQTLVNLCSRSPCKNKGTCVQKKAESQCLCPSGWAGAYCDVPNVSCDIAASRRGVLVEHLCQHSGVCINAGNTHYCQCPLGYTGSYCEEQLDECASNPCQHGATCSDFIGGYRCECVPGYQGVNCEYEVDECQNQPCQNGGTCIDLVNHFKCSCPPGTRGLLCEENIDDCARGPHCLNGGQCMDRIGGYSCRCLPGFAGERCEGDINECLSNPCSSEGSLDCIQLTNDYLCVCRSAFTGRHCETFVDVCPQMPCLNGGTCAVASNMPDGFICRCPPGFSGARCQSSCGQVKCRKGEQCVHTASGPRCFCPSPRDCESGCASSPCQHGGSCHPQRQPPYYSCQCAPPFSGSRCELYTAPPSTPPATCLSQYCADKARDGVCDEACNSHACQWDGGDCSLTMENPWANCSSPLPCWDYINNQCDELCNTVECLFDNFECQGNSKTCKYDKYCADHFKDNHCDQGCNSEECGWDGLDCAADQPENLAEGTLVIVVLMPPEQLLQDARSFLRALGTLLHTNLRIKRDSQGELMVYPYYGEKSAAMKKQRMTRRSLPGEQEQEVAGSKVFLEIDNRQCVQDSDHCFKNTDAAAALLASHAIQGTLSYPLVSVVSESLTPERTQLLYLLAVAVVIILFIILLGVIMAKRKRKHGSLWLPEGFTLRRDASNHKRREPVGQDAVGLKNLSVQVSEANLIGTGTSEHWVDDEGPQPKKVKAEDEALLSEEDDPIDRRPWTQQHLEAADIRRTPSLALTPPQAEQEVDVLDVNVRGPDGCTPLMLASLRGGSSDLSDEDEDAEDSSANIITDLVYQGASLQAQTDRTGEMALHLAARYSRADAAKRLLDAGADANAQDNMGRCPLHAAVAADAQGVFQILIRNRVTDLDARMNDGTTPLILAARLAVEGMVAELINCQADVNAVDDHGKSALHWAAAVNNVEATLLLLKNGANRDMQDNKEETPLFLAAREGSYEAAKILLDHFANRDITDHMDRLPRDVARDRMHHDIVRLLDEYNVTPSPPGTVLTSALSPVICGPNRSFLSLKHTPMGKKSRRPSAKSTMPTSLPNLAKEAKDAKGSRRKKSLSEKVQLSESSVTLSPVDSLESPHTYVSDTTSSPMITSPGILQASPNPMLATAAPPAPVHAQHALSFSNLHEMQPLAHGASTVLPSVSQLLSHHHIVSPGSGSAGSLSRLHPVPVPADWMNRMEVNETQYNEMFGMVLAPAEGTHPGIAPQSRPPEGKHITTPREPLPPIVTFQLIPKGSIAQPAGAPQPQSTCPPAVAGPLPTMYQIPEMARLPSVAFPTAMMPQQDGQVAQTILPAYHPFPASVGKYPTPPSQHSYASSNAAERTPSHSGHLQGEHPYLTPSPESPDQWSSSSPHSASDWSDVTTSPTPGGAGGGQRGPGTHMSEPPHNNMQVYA

For `CN(C)CCCC[C@@H]1NC(=O)[C@@H]2C[C@H](C(=O)O)[C@H](c3cccc(OCCO)c3)N2C1=O`, the composite z-score in assay [1] is 0.119; in [2], -0.326; in assay [3] it was -0.186; in assay [4], -0.392; in [5], -0.561; in assay [6], -0.579. For the same molecule, the composite z-score in assay [7] is -0.106; in assay [9], -0.124; in assay [10], -0.175. The z-score in [8] is 1.3 (inactive).

On to `COCCOC(=O)N1C(=O)[C@@]2(c3cc(C#Cc4ccc(OC)cc4)ccc31)[C@H](C(=O)NC[C@H](O)c1ccccc1)[C@H]1C(=O)O[C@H](c3ccccc3)[C@H](c3ccccc3)N1[C@@H]2c1ccc(OCCO)cc1`, for which the composite z-score in assay [1] was -0.157; in [2] it was 0.946; in assay [3] it was -0.12; in assay [4], 0.912; in [5], 1.12; in assay [6] it was 1.46. Further, the figures for the composite z-score in [7], in [9] and in [10] were 1.28, 0.41 and -0.0994, respectively. Also, the z-score in [8] was 0.643 (inactive).

For the molecule `CCCNC(=O)[C@@]1(C)c2ccccc2C(=O)N(Cc2ccccc2)[C@H]1c1ccc(CO)cc1`, the composite z-score was 1.93 in assay [1]; -0.685 in assay [2]; 0.12 in assay [3]; 1.32 in assay [4]; -1.28 in assay [5]; 1.97 in [6]. The composite z-score in assay [7] was 0.974; in assay [9], 0.476; in assay [10], 0.106. The z-score in [8] is -1.98 (inactive).

Regarding `O=C1C2C=CC(C(O)c3ccc(I)cc3)N(Nc3ccccc3)C2C(=O)N1c1ccccc1` (stereo not given), the composite z-score in [1] is 0.996; in assay [2], 0.404; in [3] it was 0.106; in [4], 0.368; in [5] it was 1.54; in assay [6], 2.13. The composite z-score was 1.22 in assay [7], 1.27 in assay [9] and -0.0988 in [10]. The z-score in assay [8] is -1.92 (inactive).

With `NC(=O)N1C(=O)C2C(C1=O)C1C=C(CCCO)C2C(C2CC2)N1Cc1cccc(OC(F)(F)F)c1` (stereo not given), the composite z-score in assay [1] is -0.284; in assay [2] it was 0.497; in assay [3] it was -0.139; in assay [4], -0.238; in assay [5], -0.22; in assay [6], 1.95. The composite z-score in assay [7] was 1.3; in assay [9], -0.108; in assay [10], -0.122. Moreover, in assay [8], the z-score was 0.0154 (inactive).

For the molecule `[N-]=[N+]=Nc1ccccc1C[C@@]1(C(=O)O)N=C(c2ccc(OCCCO)cc2)O[C@@H]1c1ccccc1N=[N+]=[N-]`, the composite z-score in assay [1] was determined as 0.943; in [2], 0.211; in assay [3], 0.0171; in assay [4], 0.325; in assay [5], 1.37; in assay [6] it was 1.95. Also, the composite z-score was 1.21 in assay [7], 1.36 in assay [9] and -0.283 in assay [10]. Also, the z-score in assay [8] was -0.22 (inactive).

`O=C(NCC(O)CO)[C@@]1(CCS(=O)(=O)c2ccccc2)COC(c2ccc(OCCCO)cc2)=N1` (stereo not given in full): the composite z-score in [1] turned out to be 1.05; in assay [2], 1.85; in assay [3], 0.0729; in [4], 0.25; in assay [5], 1.45; in [6], 2.12. For the same molecule, the composite z-score is 1.41 in assay [7], 1.1 in assay [9] and -0.214 in assay [10]. Also, the z-score in assay [8] is -1.16 (inactive).

`COc1ccc(C#Cc2ccc3c(c2)[C@]2(C(=O)N3)[C@H](C(=O)N3CCCCCCC3)[C@H]3C(=O)O[C@H](c4ccccc4)[C@H](c4ccccc4)N3[C@@H]2c2ccc(O)cc2)cc1`: the composite z-score is 2.46 in assay [1]; 0.578 in assay [2]; 0.102 in [3]; 0.295 in [4]; 0.97 in assay [5]; -0.234 in assay [6]. The composite z-score in [7] amounted to 1.24; in [9] it was 2.24; in assay [10] it was 0.606. In addition, the z-score in [8] was 0.626 (inactive).

With `COc1cc(NN2C(C(O)c3cc(OC)c(OC)c(OC)c3)C=CC3C(=O)N(c4ccccc4)C(=O)C32)cc(OC)c1OC` (stereo not given), the composite z-score in assay [1] was 0.457; in assay [2], 0.512; in assay [3], 0.432; in [4], 1.09; in assay [5], 1.57; in assay [6] it was 1.79. Further, the values for the composite z-score in assay [7], in [9] and in assay [10] were 1.38, 0.669 and -0.0631, respectively. In addition, the z-score in assay [8] was 0.997 (inactive).

As to `COc1cc(NN2C(C(O)C3CCCCC3)C=CC3C(=O)N(c4ccccc4)C(=O)C32)cc(OC)c1OC` (stereo not given), the composite z-score in [1] is 1.44; in assay [2], -0.28; in assay [3] it was -0.116; in assay [4], 0.56; in assay [5] it was 1.7; in [6] it was 1.67. For the same molecule, the composite z-score in assay [7] is 1.18; in assay [9], 0.964; in [10] it was -0.202. For the same molecule, the z-score in assay [8] is 0.374 (inactive).

As for `COCC(=C=CC[C@@H](O)c1cccc(OCCO)c1)CCO`, the composite z-score in assay [1] was -0.117; in [2], 0.0969; in assay [3] it was -0.11; in [4], 0.674; in assay [5], 0.234; in assay [6] it was 0.678. The composite z-score was 1.02 in assay [7], 0.101 in assay [9] and -0.0074 in assay [10]. The z-score in [8] was 0.604 (inactive).

In the case of `COCC1C2CC[C@H]3C(OCc4ccc(OC)cc4)OC[C@]4(C)[C@H]3C2=C(CN4C(=O)OC(C)(C)C)[C@H](C)C1COC` (stereo not given in full), the composite z-score in [1] is -0.163; in assay [2] it was 0.0867; in assay [3] it was 0.142; in assay [4], 1.09; in [5] it was 1.72; in assay [6] it was 1.73. Further, the results for the composite z-score in assay [7], in assay [9] and in [10] were 1.18, 0.993 and -0.164, respectively. Also, in [8], the z-score was -0.31 (inactive).

Turning to `COc1ccc([Si](C)(C)[C@H]2[C@H](CC(=O)N3Cc4ccccc4C[C@H]3CO)O[C@@]3(C(=O)N(Cc4ccc(N5C(=O)c6cccc7cccc5c67)cc4)c4ccccc43)[C@@H]2C)cc1`, the composite z-score in assay [1] is -0.0494; in assay [2], 0.245; in assay [3], -0.0953; in assay [4], 0.329; in assay [5], 0.393; in assay [6], 1.73. Moreover, the composite z-score in assay [7] worked out at 1.17; in assay [9] it was 1.07; in [10], 0.61. Also, the z-score in assay [8] is -4.44 (inactive).

Take `C=C(/C(=C/C[C@@H](OC(=O)c1ccncc1)c1cccc(OCCO)c1)c1cnc2ccccc2c1)C(C)C`: the composite z-score was 0.21 in assay [1]; 0.375 in [2]; -0.123 in assay [3]; 1.15 in assay [4]; 1.22 in [5]; 0.788 in [6]. Also, the figures for the composite z-score in assay [7], in [9] and in assay [10] were 1.17, 0.573 and -0.116, respectively. Further, the z-score in [8] was 2.61 (inactive).

Consider `Cc1ccc(S[C@]2(C(=O)NCC(C)C)CC(=O)N(C3Cc4ccccc4C3)[C@@H]2c2ccc(CO)cc2I)cc1`, for which the composite z-score in [1] is 0.757; in assay [2], -0.5; in assay [3], -0.0238; in [4], 0.166; in [5], -1.01; in [6], 0.123. The figures for the composite z-score in [7], in [9] and in assay [10] were -0.126, 0.962 and 0.513, respectively. Moreover, the z-score in assay [8] was -1.83 (inactive).

Turning to `COC(=O)[C@@]1(Cc2ccccc2)[C@H]2c3cc(C(=O)N(C)C)n(CCn4cc([N+](=O)[O-])nc4C)c3C[C@H]2CN1C(=O)c1ccccc1`, the composite z-score is 0.0989 in assay [1]; 0.227 in assay [2]; -0.045 in assay [3]; 0.861 in [4]; 1.23 in assay [5]; 0.204 in [6]. Also, the composite z-score in [7] is 1.2; in [9], 0.928; in assay [10], -0.281. In [8], the z-score is -0.0393 (inactive).
